Screening results (PubChem)
Compounds with a hit are over-represented: about 21% of the library has one in this group of screens.
Pf growth 96h: Primary qHTS for delayed death inhibitors of the malarial parasite plastid, 96 hour incubation; actives 6.9% (n = 320,000); P. falciparum luciferase reporter growth, 96 h; Potency, µM (highest dose often 28.7 µM), most hits filed as inhibitors
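Erythrocytes infected with luciferase-expressing P. falciparum were dispensed at 2% hematocrit and 0.05% parasitemia (final), then incubated with compounds 96 hours at 37 C in 5% CO2. Luminescence after detection reagent addition reported growth.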
NS1 function inh: qHTS Assay for Inhibitors of Influenza NS1 Protein Function; Potency, µM (top dose mostly 46.1 µM); actives 0.4% (n = 270,000); AID 2326, 2010; calls by dose curve; further: actives are rising curves; nearly all actives have a fitted effect of over 50% in size
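S. cerevisiae expressing influenza A NS1, grown in glucose, washed, then diluted 1:100 into pH 6.0 -URA galactose medium with 23 nl compound. Growth recovery read as OD600; NS1-free strain serves as control.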
Cycloheximide cs: Cycloheximide Counterscreen for Small Molecule Inhibitors of Shiga Toxin; AID 2314, 2010; cell reporter, cycloheximide protein synthesis inhibition counterscreen; actives 12% (n = 300,000); max response, %; in the data active means max response mostly above about 13%, no sharp cut-off; inactive means mostly below about 14%; further: read at 38.3 µM for the half of the compounds with a filed dose
Shiga inhibitor: A qHTS for Small Molecule Inhibitors of Shiga Toxin | Vero cells, Shiga toxin protein synthesis inhibition reporter | inhibition, % at 38.7 µM | actives 9.2% (n = 290,000) | AID 2315, 2010; in the data active means inhibition mostly above about 28%, no sharp cut-off; inactive means mostly below about 43%
Pf growth 48h: Primary qHTS for delayed death inhibitors of the malarial parasite plastid, 48 hour incubation. Potency, µM (highest dose often 28.7 µM), usual class: inhibitors. P. falciparum luciferase growth in erythrocytes, 48 h. actives 5.9% (n = 310,000)
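First compound was added to culture medium, then infected red cells at 0.1% parasitemia and 2% hematocrit (final). After incubation at 37 C under 5% CO2, luciferase detection reagent was dispensed and light output recorded.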
A number is an active result; n = inactive; u = inconclusive; x = no result shown; [ ] = another dose, or the depositor's remark. Unless noted, the call rests on the fitted dose curve; in most records, active means well fitted inhibition curve with a large enough effect; inconclusive means small, poorly fitted or top-dose-only effect, or another doubt; inactive means no such curve, though single readings can be large or run the other way.

SMILES	Pf growth 96h	NS1 function inh	Cycloheximide cs	Shiga inhibitor	Pf growth 48h
CCOc1cc(/C=N\NC(=O)c2ccc(NC(=O)C(C)(C)C)cc2)ccc1OC(=O)c1ccc(C)cc1	n	n	n	n	x
O=c1cc(O)c(-c2ccc(Cl)cc2)c(Cl)[nH]1	n	n	n	n	13.1µM
O=C(COC(=O)c1ccccc1Br)Nc1ccc2[nH]c(=O)[nH]c2c1	n	x	x	x	n
Cc1ccc(NC(=O)CSCC(=O)NCCc2ccccn2)c(C)c1	n	x	n	n	n
O=C(CSc1nnc(-c2ccccc2O)o1)N1CCCCC1	u	n	28	42	n
COC(=O)C1=C(C)N(CCC2=CCCCC2)C(=O)C1	x	n	21	n	n
COc1ccccc1NC(=S)NC(NC(=O)c1ccco1)C(Cl)(Cl)Cl (stereo unspecified)	n	n	n	n	u
Cc1cc(C(=O)N/N=C/C=C/c2ccc([N+](=O)[O-])cc2)n[nH]1	u	x	n	n	n
CCCCOc1ccc(C(=O)Nc2cccc(-n3cnnn3)c2)cc1OC	9.3µM	n	n	n	u
COc1cccc(C2=CC(c3cccc(OC)c3OC(F)F)n3nnnc3N2)c1 (stereo unspecified)	n	n	17	n	u
Nc1c(N(CCC2=CCCCC2)C(=O)c2ccco2)c(=O)[nH]c(=O)n1Cc1ccccc1	n	x	x	x	u
Cc1ccc(CNC(=O)CSc2nc3ccccc3[nH]2)cc1	n	n	15	n	n
CC(=O)Nc1ccc(N2S(=O)(=O)c3ccccc3S2(=O)=O)cc1	12µM	n	n	n	n
Cc1noc(C)c1S(=O)(=O)N(CC(=O)NC1CCCC1)c1ccc(C(C)C)cc1	n	n	n	n	n
Cc1ccc(NC(=O)CSc2nc3nc(C)cc(C)c3c(=O)[nH]2)cc1	2.33µM	n	n	n	n
Cc1cc(N2CCCCCC2)nc2ccccc12	u	n	n	n	n
O=C(c1ccc2ccccc2c1)N1CCN(Cc2ccccc2)CC1	n	n	28	82	n
O=C(O/N=C1\CCCc2ccccc21)c1cccc(Cl)c1	n	n	13	n	n
CN(C)CCNc1oc(-c2cccc(Cl)c2)nc1C#N	n	n	n	n	x
O=C(CNS(=O)(=O)c1ccccc1)NCC(=O)OCc1ccc(Br)cc1	u	n	n	n	n
C/C(=N\NC(=O)c1ccc(Br)cc1)c1ccccc1	n	n	55	113	n
CC1=NN(C(N)=S)C(=O)C1N=Nc1c(C)cc(C)cc1C (stereo unspecified)	4.1µM	n	n	n	x
CC1Sc2n(c3ccccc3[n+]2C)N=C1c1ccccc1 (stereo unspecified)	n	n	n	n	0.928µM
O=S(=O)(Nc1cccc2ccccc12)c1cccs1	n	n	9.3	n	u
CCc1c(C)c2ccc(O)c(CN3CCCC3)c2oc1=O	12µM	n	n	n	u
SMILES	Pf growth 96h	NS1 function inh	Cycloheximide cs	Shiga inhibitor	Pf growth 48h
COc1cccc(-c2nc(CS(=O)(=O)CC(=O)Nc3ccc(C(C)=O)cc3)c(C)o2)c1	n	n	n	n	n
CCOC(=O)C1(Cc2cccc(Cl)c2)CCCN(C(=O)C2CC2)C1 (stereo unspecified)	n	n	13.8	n	n
Cc1ccc(CNc2ccc(Cl)cc2[N+](=O)[O-])cc1	n	n	48	72	n
Cn1cc(CC(=O)Nc2cccc(C#N)c2)c2ccccc21	u	n	n	n	x
COc1ccc(NC(=O)CN(C)C(=O)COc2ccccc2Cc2ccccc2)cc1	u	x	x	x	9.3µM
CC(=O)c1cccc(NC(=O)CCN2C(=O)C3CC=CCC3C2=O)c1 (stereo unspecified)	n	x	x	x	n
CC(C)Oc1ccc(C(=O)NC2CCS(=O)(=O)C2)cc1 (stereo unspecified)	n	n	n	n	n
Cc1cc(/C=C2\C(=N)N3N=CSC3=NC2=O)c(C)n1Cc1ccccc1	n	n	14.2	n	n
CC(C)N(Cc1nc2ccccc2c(=O)[nH]1)C(=O)c1ccc(NC(=O)CSc2nnnn2C)cc1	13µM	x	x	x	u
COc1ccc(Nc2nc(NCc3ccco3)nc(N/N=C/c3ccccc3)n2)cc1	n	n	n	n	1.9µM
Cc1ccc(NS(=O)(=O)c2cc(C(=O)Nc3cccc([N+](=O)[O-])c3)ccc2C)cc1	n	u	n	n	u
C=CCN(C(=O)c1cccc(S(=O)(=O)N2CCN(C)CC2)c1)c1nc(-c2ccccc2)cs1	u	n	n	n	x
O=C(Nc1cccc(C(=O)Nc2cc(C(=O)Nc3ccc([S+](=O)([O-])[O-])c4cc([S+](=O)([O-])[O-])cc(SOOO)c34)ccc2F)c1)Nc1cccc(C(=O)Nc2cc(C(=O)Nc3ccc([S+](=O)([O-])[O-])c4cc([S+](=O)([O-])[O-])cc([S+](=O)([O-])[O-])c34)ccc2F)c1	x	x	n	n	x
O=S(=O)(NCC(O)c1ccccc1)c1ccc(-c2ccccn2)s1 (stereo unspecified)	n	n	n	n	u
O=C(Nc1cccc(O)c1)c1ccc2c(c1)C(=O)N(Cc1ccco1)C2=O	9.3µM	n	n	n	n
OC(CNCCC(c1ccccc1)c1ccccc1)COc1ccccc1 (stereo unspecified)	u	n	n	n	u
C[C@@H](C(=O)N1CCNCC1)n1cc(CCCN=C(N)N)nn1	n	n	n	n	n
CCNC(=S)Nc1cc(C)ccn1	n	n	n	29	n
O=C(NNc1ccc(Cl)cc1)c1cccs1	u	n	n	n	n
O=C(OCCOc1cccc(Cl)c1)c1cc(S(=O)(=O)N2CCOCC2)ccc1F	u	x	x	x	n
CCOc1cc(-c2noc(CCC(=O)NCCc3ccccc3)n2)ccc1OC	2.62µM	n	n	n	n
Cc1ccc(C(C)C)c(OCc2nn(CC(=O)c3ccc(Cl)cc3)c3[n+]2CCCCC3)c1	u	x	n	n	12µM
CCOc1cc(/C=N/N2C(=O)NC3(CCCCC3)C2=O)cc(Br)c1O	n	x	n	n	n
Cc1cc(C(=O)CSc2nnc(-c3cccc(F)c3)n2N)c(C)n1Cc1ccc2c(c1)OCO2	17µM	u	n	n	12µM
CC(=O)c1ccc(N2CCN(C(=O)c3cc4c(s3)CCCC4)CC2)cc1	n	x	17.8	70.8	n[5.75 µM]
SMILES	Pf growth 96h	NS1 function inh	Cycloheximide cs	Shiga inhibitor	Pf growth 48h
COc1cc(-c2csc(NC3CCCCC3)n2)cc(OC)c1OC	u	n	n	n	12µM
N/C(=N\OC(=O)c1cccnc1)c1ccccc1Cl	n	x	27	84	n
N#Cc1c(-c2ccc(Br)cc2)cc(-c2cccnc2)nc1N	n	n	n	n	n
CCN(CC)CCOC(=O)c1ccc(N/C=C(/C#N)c2nc(-c3ccc(OC)c(OC)c3)cs2)cc1	u	n	n	n	u
Cc1cc(C)c(S(=O)(=O)N2CCN(c3ccc([N+](=O)[O-])c(-n4nc(C)cc4C)c3)CC2)c(C)c1	1.31µM	n	n	n	4.15µM
COC(=O)c1ccccc1NC(=O)COC(=O)CSc1nnc(N)s1	n	x	n	n	n
